Data as given in PubChem BioAssay (EPA / NIEHS).
Calls of active or inactive are those of the source. Rule for the calls: active = hit-call score of the fitted dose curve at least 0.9, where 1 is the maximum; inactive = score below 0.9.

Each compound was assayed against Nuclear respiratory factor 1 (Homo sapiens) (UniProt Q16656) (assay: ATG_NRF1_CIS: Attagene CIS-FACTORIAL HepG2 Assay for human Nuclear Respiratory Factor 1 (NRF1) Orphan Gene (AID 2282987)). Settings: HepG2 NRF1 cis-element reporter, Attagene multiplex; actives raise or lower the signal.
Chain of Nuclear respiratory factor 1 (Homo sapiens) (Q16656 whole entry, looked up): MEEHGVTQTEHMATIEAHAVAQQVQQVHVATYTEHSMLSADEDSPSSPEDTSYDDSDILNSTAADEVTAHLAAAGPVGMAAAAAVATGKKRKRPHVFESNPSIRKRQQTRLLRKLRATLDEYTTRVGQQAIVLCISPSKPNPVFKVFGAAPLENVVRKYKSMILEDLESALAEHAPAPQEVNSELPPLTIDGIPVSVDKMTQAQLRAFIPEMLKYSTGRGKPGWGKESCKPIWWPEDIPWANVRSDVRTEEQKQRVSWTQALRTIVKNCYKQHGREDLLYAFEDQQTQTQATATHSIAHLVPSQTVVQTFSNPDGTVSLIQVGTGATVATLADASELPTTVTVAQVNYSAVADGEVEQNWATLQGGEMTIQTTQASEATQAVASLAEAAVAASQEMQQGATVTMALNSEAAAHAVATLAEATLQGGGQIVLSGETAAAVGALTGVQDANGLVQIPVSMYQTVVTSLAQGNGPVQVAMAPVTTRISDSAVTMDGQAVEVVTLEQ
Procedure: ATG_CIS is a cell-based, multiplexed-readout assay that uses HepG2, a human liver cell line, with measurements taken at 24 hours after chemical dosing in a 24-well plate.ATG_NRF1_CIS is one of 52 assay component(s) measured or calculated from the ATG_CIS assay. It is designed to make measurements of mRNA induction, a form of inducible reporter, as detected with fluorescence intensity signals by Reverse transcription polymerase chain reaction (RT-PCR) and Capillary electrophoresis technology.Data from the assay component ATG_NRF1_CIS was analyzed into 1 assay endpoint. This assay endpoint, ATG_NRF1_CIS, was analyzed with bidirectional fitting relative to DMSO as the negative control and baseline of activity. Using a type of inducible reporter, measures of mRNA for gain or loss-of-signal activity can be used to understand the reporter gene at the transcription factor-level as they relate to the gene NRF1. Furthermore, this assay endpoint can be referred to as a primary readout, because this assay has produced multiple assay endpoints where this one serves a reporter gene function. To generalize the intended target to other relatable targets, this assay endpoint is annotated to the dna binding intended target family, where the subfamily is nuclear respiratory factors.
Human liver HepG2 cells are transiently transfected with multiple reporter transcription units (MRTUs) in 6-well plates using FuGene 6 reagent (Roche; 3 ml FuGene/1 mg DNA). The MRTU constructs are regulated by a cis-regulating element (promoter). […] A major difference between the CIS and TRANS system is that in CIS activities of endogenous TFs are measured, whereas the TRANS assay evaluates changes in activities of exogenous, chimeric NR-Gal4 proteins. […] At the end of 24 hour incubation, total RNA was isolated using TriZol reagent (Invitrogen). The isolated RNA is then reverse-transcribed using oligo(dT) primer and Mo-MLV reverse transcriptase (Invitrogen) with DNAse I (Ambion) treatment for 30 min. The one-tenth of the produced cDNA was amplified by PCR using Taq DNA polymerase (Invitrogen) and two reporter sequence-specific primers. The PCR products were fluorescently labeled by primer extension with 6-arboxyfluorescein (6-FAM) 5'-labeled reporter sequence-specific primer (2 min at 95 C, 20 s at 68 C and 10 min at 72 C) and these products were digested with 5U of HpaI (New England Biolabs) for 2h at 37 C. The fragments were purified using Qiaquick PCR columns (Qiagen), analyzed on an ABI 3130xL genetic analyzer (Applied Biosystems) with peak positions identified by using a set of X-rhodamine (ROX)-labeled MapMarker1000 molecular weight standards (BioVentures). The raw capillary electrophoresis data was processed using Attagraph software (Attagene).
For Cn1ccnc1, the outcome was “inactive”.
With CC(=O)C(C)C the outcome was “inactive”.
For CO[Si](CCCS)(OC)OC, the outcome was “inactive”.
For Cc1c[nH]c(=O)[nH]c1=O, the outcome was “inactive”.
For C=C(C)C(=O)OCCCCCCCCCCCC, the outcome was “inactive”.
In the case of C=CC(=O)NC(C)(C)C, the outcome is reported as “inactive”.
CC(C)[N+](C)(CCOC(=O)C1c2ccccc2Oc2ccccc21)C(C)C was tested, and the outcome was “inactive”.
For CCOC(=O)/C=C\C(=O)OCC, the outcome was “inactive”.
With Cc1cc(=O)[nH]c(=O)[nH]1 the outcome was “inactive”.
In the case of CCc1cccc(C)c1N, the outcome is reported as “inactive”.
With N=C1C=CC(=C(c2ccc(N)cc2)c2ccc(N)cc2)C=C1 the AC50 was 100 µM (active).
With CCCCCCCCCCCC(C)=O the AC50 was 158 µM (active).
In the case of CC(C)=NNC(N)=S, the outcome is reported as “inactive”.
For CC(C)=CCCC(C)=CC#N, the outcome was “inactive”.
With CC(Cl)COP(=O)(OCC(C)Cl)OCC(C)Cl (stereo not given) the outcome was “inactive”.
For CC(=O)OCC=C(C)C, the outcome was “inactive”.
COC(=O)CC(C)CCC=C(C)C (stereo not given) was tested, and the outcome was “inactive”.
Oc1ccc(-c2ccccc2)c(Cl)c1 was tested, and the outcome was “inactive”.
In the case of CC(C)c1ccc(O)c(C(C)C)c1, the outcome is reported as “inactive”.
For CCNc1nc(NC(C)(C)C)nc(OC)n1, the outcome was “inactive”.
COCC(=O)O was tested, and the outcome was “inactive”.
O=C1CCCCC1C1CCCCC1 (stereo not given) was tested, and the outcome was “inactive”.
For C=CC(=O)OCC(C)OCC(C)OCC(C)OC(=O)C=C (stereo not given), the outcome was “inactive”.
C=CC(=O)OCCCCCCCCCC was tested, and the outcome was “inactive”.
In the case of NC(=O)Nc1ccccc1, the outcome is reported as “inactive”.
For Cc1cc(C)c(C=O)c(C)c1, the outcome was “inactive”.
For C[Si](C)(C)N[Si](C)(C)C, the outcome was “inactive”.
For CCCCOCCOC(=O)COc1ccc(Cl)cc1Cl, the outcome was “inactive”.
For Nc1ccc(C(=O)OCCCOC(=O)c2ccc(N)cc2)cc1, the outcome was “inactive”.
In the case of CCC(C)C(=O)OC (stereo not given), the outcome is reported as “inactive”.
For Cc1ccc([N+](=O)[O-])cc1N, the outcome was “inactive”.
In the case of CC=C(C)C=CC=C(C)C, the outcome is reported as “inactive”.
For CC(=O)CCC1=C(C)CCCC1(C)C, the outcome was “inactive”.
With CCCCOCC(C)O (stereo not given) the outcome was “inactive”.
For CCCCCCCCCCCCCC(=O)OC(C)C, the outcome was “inactive”.
CC(C=O)c1ccccc1 (stereo not given) was tested, and the outcome was “inactive”.
With O=C1c2ccccc2C(=O)c2cc(S(=O)(=O)O)ccc21 the outcome was “inactive”.
In the case of CCCCOCCOCCOC(C)=O, the outcome is reported as “inactive”.
In the case of CC1=CC(C)C(C=O)CC1 (stereo not given), the outcome is reported as “inactive”.
With CC1=CP(=O)(c2ccccc2)CC1 (stereo not given) the outcome was “inactive”.
